Screening results: PubChem, National Center for Advancing Translational Sciences (NCATS)
Hits are enriched below; roughly 6.7% of the tested compounds scored in any of these assays.
MCF10A rerep: DNA re-replication induction in MCF 10a cells | MCF 10A DNA re-replication, Hoechst nuclear intensity, 48 h | Potency, µM (series often up to 46.1 µM), without a hit: at the highest dose activity, positive = re-replication, usual class: activators | actives 2.9% (n = 350,000) | AID 624296; also: % of control where 0% means no effect; nearly all actives have a fitted effect of over 50% in size
PINK1 modulator: PINK1 expression modulation; PINK1 immunofluorescence, high-content cytometry, 24 h; Potency, µM (doses to about 76.6 µM), for the others: at the highest dose activation (PINK1 increase), usual class: activators; actives 0.2% (n = 410,000); AID 624263; active = well fitted activation curve with a large enough effect; inconclusive = small, poorly fitted or top-dose-only effect; cell line not stated here; also: % of control where 0% means no effect; nearly all actives have a fitted effect of over 65% in size
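Stable cell line, 250 cells/well, 12 h attachment; compounds pinned at 5 concentrations, 24 h; CCCP control. Fixed with nuclear dye, primary antibodies 12 h at 10 degrees C, secondary plus cell stain; laser-scanning cytometer read.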
SW480 rereplic: DNA re-replication induction in SW480 cells | SW480 DNA re-replication, Hoechst DNA content imaging, 48 h | AID 624297 | Potency, µM (doses to about 46.1 µM), inactives show at the highest dose re-replication activation, usual class: activators | actives 1.8% (n = 340,000); also: % of control where 0% means no effect; nearly all actives have a fitted effect of over 55% in size
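Image-based DNA-content assay: after two days of treatment, nuclei were labelled with the DNA dye Hoechst and imaged, and hits were compounds raising the count of nuclei showing high fluorescence intensity.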
KB-3-1 tox: KB-3-1 parental cell cytotoxicity. KB-3-1 viability, CellTiter-Glo ATP luminescence, 72 h. Potency, µM (titrated, usually from 46.1 µM), hits mostly cytotoxic. actives 1.4% (n = 400,000); also: % is scaled to controls: 0 for no effect and ±100 for the full control effect; nearly all actives have a fitted effect of over 60% in size
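Cells are dispensed, compounds pinned in, plates held at 37 °C for 72 h, then CellTiter-Glo is added and luminescence read after 10 minutes. Cell line: parental KB-3-1 in phenol-red-free DMEM, 10% FBS.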
KB-V1 MDR tox: kills drug-selected multidrug resistant KB-V1 cells | KB-V1 MDR cells viability, CellTiter-Glo, 72 h | Potency, µM (series often up to 46.1 µM), usual class: cytotoxic | actives 3.4% (n = 400,000); also: % is scaled to controls: 0 for no effect and ±100 for the full control effect; nearly all actives have a fitted effect of over 60% in size
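Luminescent ATP read-out (CellTiter-Glo, 10 min) measures survival of drug-selected KB-V1 MDR cells after 72 h, 37 degrees C compound exposure. Medium: phenol-red-free DMEM, 10% FBS. Values from fitted concentration-response curves.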
Starred values were filed as active, the others as inactive; i = inactive; ? = inconclusive; nt = no result shown; ! = not active in a repeat; [ ] = another dose, or the depositor's remark. Unless noted, calls follow the shape of the dose curve; as a rule, active = well fitted curve in the direction sought with a large enough effect; inconclusive = small, poorly fitted or top-dose-only effect, or another doubt; inactive = no such curve, though single readings can be large; an effect the other way counts as inactive or inconclusive. Potency is read from the fitted curve at half-maximal effect.

SMILES	MCF10A rerep	PINK1 modulator	SW480 rereplic	KB-3-1 tox	KB-V1 MDR tox
Cc1cc(C(=O)N/N=C/c2ccc(Cl)c([N+](=O)[O-])c2)c(C)n1-c1ccc(F)cc1	12µM*	-2%	17%	5.8µM*	?
COc1ccc(NC(=O)CSc2nc3sc(C)c(C)c3c(=O)n2Cc2ccco2)cc1	15µM*	21%[38.3 µM]	?	i	?
COc1ccc(CCN(C(=O)C(F)(F)F)C(C(=O)NC2CCCCC2)c2ccc(C)s2)cc1OC (configuration not stated)	2%	nt	11%	i	i
COc1ccc(C(C[N+](=O)[O-])c2c(C)[nH]n(-c3ccccc3)c2=O)cc1 (configuration not stated)	12µM*	3%	?	i	i
O=C(NCc1ccco1)C(=O)NCC1OCCCN1S(=O)(=O)c1ccc(Cl)cc1 (configuration not stated)	1%	6%	-51%	i	i
O=C(OCCO)c1c(C2=CCCCC2)oc2c1C(OCCO)CCC2 (configuration not stated)	nt	0%	nt	i	i
CC1CCCN(c2ccc3nc4ccccc4c(=O)n3n2)C1 (configuration not stated)	-2%	3%	-2%	?	7.3µM*
COc1ccc(NC(=O)N2CCCC3(CCN(C(=O)c4c(C)noc4C)CC3)C2)cc1	nt	1%	nt	nt	nt
CN(Cc1ccccc1)C(=O)C1CCN(S(=O)(=O)c2ccc3c(c2)oc(=O)n3C)CC1	nt	?	nt	i	i
CC(C)n1c(=S)[nH]c2scc(-c3cccs3)c2c1=O	6.5µM*	1%	-2%	i	i
Cc1cc(C)nc(S[C@H]2C[C@@H](C(=O)N3CCN(c4ccccc4F)CC3)N(Cc3ccccc3C(F)(F)F)C2)n1	nt	0%	nt	nt	nt
NC(=O)c1ccccc1NC(=O)/C=C/c1c(Cl)cccc1Cl	?	7%[38.3 µM]	?	i	4.1µM*
CN(C)c1ccc(Nc2nc(N)c3ccccc3n2)cc1	-22%	-1%	-4%	?	?
Cc1ccc2nc(N/N=C/c3ccccc3C#N)nc(-c3ccccc3)c2c1	13µM*	0%	?	i	?
COc1ccc(C(=O)Nc2ccccc2N2CCOCC2)cc1S(=O)(=O)N1CCOCC1	-2%	-1%	1%	i	i
COc1cccc(-n2nnnc2SCC(=O)N2CCCc3ccccc32)c1	?	-4%[38.3 µM]	12µM*	i	i
Cc1oncc1-c1csc(-c2ccccc2)n1	-2%	2%	-2%	i	?
COc1ccc(NC(=O)/C(Cl)=C(/Cl)S(=O)Cc2ccc(Cl)cc2)cn1 (configuration not stated)	?	-2%	?	7.3µM*	5.8µM*
O=C(Cn1cc(S(=O)(=O)N2CCCC2)c(S(=O)(=O)N2CCCC2)c1)Nc1ccccc1	nt	7%	nt	?	i
COc1cccc(-c2cc(NC=O)c3ncc(-c4ccc(C(C)=O)cc4)n3c2)c1	nt	-1%	nt	5.2µM*	18µM*
CCc1ccccc1Nc1nc2cc(Cl)c(Cl)cc2nc1-n1nc(C)cc1C	nt	-1%	nt	i	i
Cc1ccc(NC(=S)N/N=C/c2ccc([N+](=O)[O-])s2)cc1	10µM*	?	6.5µM*	?	?
CCCCC(=O)OC1CCC2C3CCc4cc(O)ccc4C3CC[C@]12C (some centres not stated)	19µM*	nt	3%	nt	nt
COc1ccccc1Cc1c(C2CCCCC2)nc2ccc(Br)cn12	nt	?	nt	?	i
COc1ccc(C(=O)Nc2ccc(NC(=O)c3ccco3)cc2)cc1	-14%	2%	9.2µM*	i	i
O=C(O)CCn1c2c(c3ccccc31)C[C@H](NS(=O)(=O)c1ccc(F)cc1)CC2	8%	nt	7%	nt	nt
Cn1c(Sc2ccc(C(F)(F)F)cc2[N+](=O)[O-])nnc1-c1ccccc1	13%	2%[38.3 µM]	4%	i	21µM*
COC(=O)C1=CN(Cc2ccccc2)C=C(C(=O)OC)C1c1cc(F)ccc1F	21µM*	2%	?	i	i
COc1ccccc1NS(=O)(=O)c1cc([N+](=O)[O-])ccc1N/N=C/c1c[nH]c2ccccc12	8.2µM*	17%	?	?	?
